Data published in the supplement of paper PMC4466140.

Legend:
Experiment in all cases: SPOT peptide array binding signal intensity (averaged, normalized) (arbitrary units (background-subtracted, floor 0; scale differs between SH3 domains)); higher = stronger binding of the SH3 domain to the peptide
AgAbp1 = target: AgAbp1
Description: (§1)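 GST-tagged SH3 domains from S. cerevisiae (Sc), A. gossypii (Ag), C. albicans (Ca) and S. pombe (Sp) were incubated at 10 ug/ml overnight at 4 C on cellulose SPOT membranes carrying 292 synthetic 15-mer peptides mined from the S. cerevisiae proteome (cysteines replaced by serines). Binding was detected with anti-GST antibody, HRP secondary and chemiluminescence, quantified with Genespotter, and reported as normalized spot intensities averaged over biological replicates.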

AgBbc1 = target: AgBbc1
Description: as §1

AgBem1-D1 = target: AgBem1-D1
Description: as §1

AgBzz1-D1 = target: AgBzz1-D1
Description: as §1

AgBzz1-D2 = target: AgBzz1-D2
Description: as §1

AgCyk3 = target: AgCyk3
Description: as §1

AgFus1 = target: AgFus1
Description: as §1

AgHof1 = target: AgHof1
Description: as §1

AgHse1 = target: AgHse1
Description: as §1

AgLsb1 = target: AgLsb1
Description: as §1

AgLsb4 = target: AgLsb4
Description: as §1

AgMyo5 = target: AgMyo5
Description: as §1

AgNbp2 = target: AgNbp2
Description: as §1

AgRvs167 = target: AgRvs167
Description: as §1

AgSho1 = target: AgSho1
Description: as §1

AgSla1-D1-D2 = target: AgSla1-D1-D2
Description: as §1

AgSla1-D3 = target: AgSla1-D3
Description: as §1

CaAbp1-D1 = target: CaAbp1-D1
Description: as §1

CaAbp1-D2 = target: CaAbp1-D2
Description: as §1

CaBbc1 = target: CaBbc1
Description: as §1

CaBem1-D1 = target: CaBem1-D1
Description: as §1

CaBzz1-D1 = target: CaBzz1-D1
Description: as §1

CaBzz1-D2 = target: CaBzz1-D2
Description: as §1

CaCyk3 = target: CaCyk3
Description: as §1

CaFus1 = target: CaFus1
Description: as §1

CaHof1 = target: CaHof1
Description: as §1

CaHse1 = target: CaHse1
Description: as §1

CaLsb1 = target: CaLsb1
Description: as §1

CaLsb4 = target: CaLsb4
Description: as §1

CaMyo5 = target: CaMyo5
Description: as §1

CaNbp2 = target: CaNbp2
Description: as §1

CaRvs167 = target: CaRvs167
Description: as §1

CaRvs167-3 = target: CaRvs167-3
Description: as §1

CaSho1 = target: CaSho1
Description: as §1

CaSla1-D1-D2 = target: CaSla1-D1-D2
Description: as §1

CaSla1-D3 = target: CaSla1-D3
Description: as §1

ScAbp1 = target: ScAbp1
Description: as §1

ScBbc1 = target: ScBbc1
Description: as §1

ScBem1-D1 = target: ScBem1-D1
Description: as §1

ScBzz1-D1 = target: ScBzz1-D1
Description: as §1

ScBzz1-D2 = target: ScBzz1-D2
Description: as §1

ScCyk3 = target: ScCyk3
Description: as §1

ScFus1 = target: ScFus1
Description: as §1

ScHof1 = target: ScHof1
Description: as §1

ScHse1 = target: ScHse1
Description: as §1

ScLsb1 = target: ScLsb1
Description: as §1

ScLsb2 = target: ScLsb2
Description: as §1

ScLsb3 = target: ScLsb3
Description: as §1

ScLsb4 = target: ScLsb4
Description: as §1

ScMyo3 = target: ScMyo3
Description: as §1

ScMyo5 = target: ScMyo5
Description: as §1

ScNbp2 = target: ScNbp2
Description: as §1

ScPex13 = target: ScPex13
Description: as §1

ScRvs167 = target: ScRvs167
Description: as §1

ScSho1 = target: ScSho1
Description: as §1

ScSla1-D1-D2 = target: ScSla1-D1-D2
Description: as §1

ScSla1-D3 = target: ScSla1-D3
Description: as §1

SpAbp1-D1 = target: SpAbp1-D1
Description: as §1

SpBbc1 = target: SpBbc1
Description: as §1

SpBzz1-D1 = target: SpBzz1-D1
Description: as §1

SpBzz1-D2 = target: SpBzz1-D2
Description: as §1

SpCyk3 = target: SpCyk3
Description: as §1

SpHof1 = target: SpHof1
Description: as §1

SpHof1-2 = target: SpHof1-2
Description: as §1

SpHof1-3 = target: SpHof1-3
Description: as §1

SpHse1 = target: SpHse1
Description: as §1

SpLsb1 = target: SpLsb1
Description: as §1

SpLsb4 = target: SpLsb4
Description: as §1

SpMyo1 = target: SpMyo1
Description: as §1

SpNbp2 = target: SpNbp2
Description: as §1

SpPex13 = target: SpPex13
Description: as §1

SpRvs167 = target: SpRvs167
Description: as §1

SpSla1-D1-D2 = target: SpSla1-D1-D2
Description: as §1

SpSla1-D3 = target: SpSla1-D3
Description: as §1

QRIRKIPGIPLMSVG
SPOT peptide array binding signal intensity (AgAbp1): 26
SPOT peptide array binding signal intensity (AgBbc1): 184
SPOT peptide array binding signal intensity (AgBem1-D1): 63.5
SPOT peptide array binding signal intensity (AgBzz1-D1): 19.5
SPOT peptide array binding signal intensity (AgBzz1-D2): 34
SPOT peptide array binding signal intensity (AgCyk3): 1
SPOT peptide array binding signal intensity (AgFus1): 296
SPOT peptide array binding signal intensity (AgHof1): 29.2
SPOT peptide array binding signal intensity (AgHse1): 194
SPOT peptide array binding signal intensity (AgLsb1): 13.8
SPOT peptide array binding signal intensity (AgLsb4): 258
SPOT peptide array binding signal intensity (AgMyo5): ≤ 0
SPOT peptide array binding signal intensity (AgNbp2): 486
SPOT peptide array binding signal intensity (AgRvs167): 54.8
SPOT peptide array binding signal intensity (AgSho1): 104
SPOT peptide array binding signal intensity (AgSla1-D1-D2): 40.5
SPOT peptide array binding signal intensity (AgSla1-D3): 11.5
SPOT peptide array binding signal intensity (CaAbp1-D1): 253
SPOT peptide array binding signal intensity (CaAbp1-D2): 358
SPOT peptide array binding signal intensity (CaBbc1): 226
SPOT peptide array binding signal intensity (CaBem1-D1): 34.5
SPOT peptide array binding signal intensity (CaBzz1-D1): 162
SPOT peptide array binding signal intensity (CaBzz1-D2): 106
SPOT peptide array binding signal intensity (CaCyk3): 49.5
SPOT peptide array binding signal intensity (CaFus1): 707
SPOT peptide array binding signal intensity (CaHof1): 0.25
SPOT peptide array binding signal intensity (CaHse1): 94.2
SPOT peptide array binding signal intensity (CaLsb1): 1.25
SPOT peptide array binding signal intensity (CaLsb4): 2460
SPOT peptide array binding signal intensity (CaMyo5): 1.5
SPOT peptide array binding signal intensity (CaNbp2): 549
SPOT peptide array binding signal intensity (CaRvs167): 296
SPOT peptide array binding signal intensity (CaRvs167-3): 6.5
SPOT peptide array binding signal intensity (CaSho1): 303
SPOT peptide array binding signal intensity (CaSla1-D1-D2): 817
SPOT peptide array binding signal intensity (CaSla1-D3): 38.5
SPOT peptide array binding signal intensity (ScAbp1): 99
SPOT peptide array binding signal intensity (ScBbc1): 32.5
SPOT peptide array binding signal intensity (ScBem1-D1): 13.5
SPOT peptide array binding signal intensity (ScBzz1-D1): 2
SPOT peptide array binding signal intensity (ScBzz1-D2): 25
SPOT peptide array binding signal intensity (ScCyk3): 7
SPOT peptide array binding signal intensity (ScFus1): 284
SPOT peptide array binding signal intensity (ScHof1): 2
SPOT peptide array binding signal intensity (ScHse1): 553
SPOT peptide array binding signal intensity (ScLsb1): 9.25
SPOT peptide array binding signal intensity (ScLsb2): 13
SPOT peptide array binding signal intensity (ScLsb3): 3970
SPOT peptide array binding signal intensity (ScLsb4): 349
SPOT peptide array binding signal intensity (ScMyo3): ≤ 0
SPOT peptide array binding signal intensity (ScMyo5): ≤ 0
SPOT peptide array binding signal intensity (ScNbp2): 672
SPOT peptide array binding signal intensity (ScPex13): 408
SPOT peptide array binding signal intensity (ScRvs167): 1160
SPOT peptide array binding signal intensity (ScSho1): 1280
SPOT peptide array binding signal intensity (ScSla1-D1-D2): 1610
SPOT peptide array binding signal intensity (ScSla1-D3): 64
SPOT peptide array binding signal intensity (SpAbp1-D1): 116
SPOT peptide array binding signal intensity (SpBbc1): 9.25
SPOT peptide array binding signal intensity (SpBzz1-D1): 176
SPOT peptide array binding signal intensity (SpBzz1-D2): 5.75
SPOT peptide array binding signal intensity (SpCyk3): 5
SPOT peptide array binding signal intensity (SpHof1): 140
SPOT peptide array binding signal intensity (SpHof1-2): 51.5
SPOT peptide array binding signal intensity (SpHof1-3): 440
SPOT peptide array binding signal intensity (SpHse1): 242
SPOT peptide array binding signal intensity (SpLsb1): 17
SPOT peptide array binding signal intensity (SpLsb4): 3060
SPOT peptide array binding signal intensity (SpMyo1): ≤ 0
SPOT peptide array binding signal intensity (SpNbp2): 359
SPOT peptide array binding signal intensity (SpPex13): 22
SPOT peptide array binding signal intensity (SpRvs167): 1140
SPOT peptide array binding signal intensity (SpSla1-D1-D2): 89.5
SPOT peptide array binding signal intensity (SpSla1-D3): 27
